Experimental data as given in PubChem BioAssay (NCATS).
Results filed as inconclusive are left out. The source made the active and inactive calls. Unless noted, the call rests on the fitted dose curve; in most records, active means well fitted curve in the direction sought with a large enough effect; inconclusive means small, poorly fitted or top-dose-only effect, or another doubt; inactive means no such curve, though single readings can be large; an effect the other way counts as inactive or inconclusive.

Assays:
[1] = qHTS profiling of the MIPE4 collection as inhibitors of Plasmodium falciparum (3D7) proliferation (AID 743344; call rule not given here;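 further: scaled between DMSO vehicle wells and 0.29 µM artemisinin as full inhibition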); settings: P. falciparum 3D7 in erythrocytes, SYBR Green DNA fluorescence, 72 h; at 28.5 µM unless noted
Procedure, shortened: (§1)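 Parasite DNA was quantified by SYBR Green I fluorescence (ex 485, em 535 nm) after overnight lysis in saponin/Triton buffer at room temperature. Cultures at 0.3% parasitemia and 2.5% hematocrit were first exposed to compound for 72 h at 37 C; signals were normalised to artemisinin (0.29 uM) and vehicle wells.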

[2] = qHTS profiling of the MIPE4 collection as inhibitors of Plasmodium falciparum (DD2) proliferation (Rep 2) (AID 743346; call rule not given here); settings: P. falciparum Dd2 in erythrocytes, SYBR Green DNA, 72 h; at 28.5 µM unless noted
Procedure, shortened: as §1

[3] = qHTS profiling of the MIPE4 collection as inhibitors of Plasmodium falciparum (HB3) proliferation (AID 743347; call rule not given here;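 further: plate controls were DMSO vehicle wells for no effect and artemisinin wells for full effect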); settings: P. falciparum HB3 in erythrocytes, SYBR Green DNA, 72 h; at 28.5 µM unless noted
Procedure, shortened: as §1

[4] = High-throughput drug toxicity screening in the BPDCN cell line Gen2.2 (AID 1224824; call rule not given here;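 further: cells exposed to compounds for 48 h before reading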); settings: Gen2.2 BPDCN cells; at 45.8 µM (top of the series) unless noted
Procedure, shortened: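 Gen2.2 cells (500/well) in phenol red-free RPMI with 10% FBS were exposed to compounds for 48 h at 37 °C, 5% CO2. Viability was read by CellTiter-Glo luminescence and normalized to DMSO (100%) and 9.2 uM bortezomib (0%).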

[5] = High-throughput drug toxicity screening in the BPDCN cell line Cal-1 (AID 1224825; call rule not given here); settings: Cal-1 BPDCN cell viability, qHTS; at 45.8 µM (top of the series) unless noted
Procedure, shortened: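 Viability of the BPDCN line Cal-1 is measured as ATP-based luminescence (CellTiter-Glo) following 48 h incubation with compounds. Percent activity uses DMSO-treated wells as 100% and 9.2 uM bortezomib as 0%.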

[6] = qHTS assay for measurement of the activity of small molecule inhibitors on Zika virus induced Caspase-3 activity in human iPSC derived neural progenitor cells (hNPCs) (AID 1224857); further: nearly all actives have a fitted effect of over 65% in size; further: potency means the concentration at half of the fitted maximal effect; on activity change, negative = inhibition: % of control where 0% means no effect
Procedure, shortened: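 Values are percent inhibition of virus-induced caspase-3/7 signal, scaled between uninfected cells and ZIKV-infected cells. Infection used 2 FFU/cell for 6 h after 1 h compound exposure.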

[7] = qHTS Screen of the MIPE 4.0 Collection Against Ewings Sarcoma (RDES) (AID 1259252); further: nearly all actives have a fitted effect of over 35% in size; further: potency means the concentration at half of the fitted maximal effect
Procedure, shortened: (§2)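 Compound titrations go onto adherent log-phase cells 4 h after seeding, incubate 48 h at 37C, then CellTiter-Glo luminescence reports viability relative to DMSO and cell-free controls.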

[8] = qHTS Screen of the MIPE 4.0 Collection Against Ewings Sarcoma (TC71) (AID 1259253); further: nearly all actives have a fitted effect of over 40% in size; further: potency means the concentration at half of the fitted maximal effect
Procedure, shortened: as §2

[9] = qHTS Screen of the MIPE 4.0 Collection Against Ewings Sarcoma (EW8) (AID 1259255); further: nearly all actives have a fitted effect of over 35% in size; further: potency means the concentration at half of the fitted maximal effect;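 on viability: 100% = DMSO-treated cells and 0% = medium-only wells without cells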
Procedure, shortened: as §2

[10] = qHTS Screen of the MIPE 4.0 Collection Against Ewings Sarcoma (TC32) (AID 1259256); further: nearly all actives have a fitted effect of over 45% in size; further: potency means the concentration at half of the fitted maximal effect
Procedure, shortened: as §2

[11] = P-glycoprotein substrates identified in KB-8-5-11 adenocarcinoma cell line, qHTS therapeutic library screen (AID 1346987); further: nearly all actives have a fitted effect of over 65% in size; further: potency means the concentration at half of the fitted maximal effect
Procedure, shortened: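 In this qHTS, P-gp-rich KB-8-5-11 cells received library compounds across a concentration range. Viability was quantified by luminescence after 72 h at 37 degree C.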

[12] = qHTS profiling of the MIPE4 collection as inhibitors of Plasmodium falciparum (DD2) proliferation (AID 743345; call rule not given here); settings: P. falciparum Dd2 in erythrocytes, SYBR Green DNA, 72 h; at 28.5 µM unless noted
Procedure, shortened: as §1

[13] = qHTS assay for measurement of the activity of small molecule inhibitors on Zika virus induced Caspase-3 activity in human astrocytoma cells (AID 1224859); further: potency means the concentration at half of the fitted maximal effect;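 on activity change, negative = inhibition: plate controls were ZIKV-infected untreated cells for no effect and uninfected cells for full effect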
Procedure, shortened: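 Compound added 1 h pre-infection; ZIKV 2 FFU/cell on SNB-19 cells, 6 h, 37 C/5% CO2. Caspase-Glo 3/7 luminescence; values as % inhibition of ZIKV-induced caspase activity.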

[14] = qHTS Assay for Identifying Gametocytocidal Compounds (AID 743244);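 further: on the % scale 0 is the no-effect control and ±100 the full control effect; actives lower the fluorescent signal which means gametocytes are killed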; settings: P. falciparum 3D7 stage III-V gametocytes, alamarBlue, 72 h; max response: stronger effect = lower value
Procedure, shortened: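 Stage III–V gametocytes of P. falciparum 3D7 were seeded at 20,000 cells/well onto pre-dispensed compounds. After 72 h, 37 °C, 5% CO2, alamarBlue was added for another 24 h.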

SMILES	parasite growth, % of DMSO control [1]	parasite growth, % of control (lower = inhibition) [2]	growth, % of control [3]	cell viability, % of control (lower = more cytotoxic) [4]	viability (% of control) [5]	Potency [6]	Potency [7]	Potency [8]	Potency [9]	Potency [10]	Potency [11]	activity change, negative = inhibition [6]	parasite growth remaining, % of DMSO control (lower = more inhibition) [12] [%]	Potency [13]	max response [14]
CC(C)C[C@H](NC(=O)CNC(=O)c1cc(Cl)ccc1Cl)B1OC(=O)CC(CC(=O)O)(C(=O)O)O1 (some centres not stated)	4.74%	7.43%	8.02%	4.85%	3.61%	inactive	235 nM (active)	0.235 µM (active)	0.118 µM (active)	332 nM (active)	935 nM (active)				
CCC(C=C[C@@H]1OC(=O)C=C[C@H]1C)=C[C@H](C)CC=CC(C)=C[C@@H](C)C(=O)[C@@H](C)[C@H](O)[C@@H](C)CC(C)=CC(=O)O	402% [at 1.06 µM]	106% [at 1.06 µM]	577% [at 1.06 µM]	5.63% [at 1.72 µM]	5.92% [at 1.72 µM]		22 nM (active)	0.022 µM (active)	0.0156 µM (active)	13.9 nM (active)	196 nM (active)	14.9% [at 1.73 µM] (inactive)			
C=C(C)[C@@H]1CC[C@]2(C)CC[C@]3(C)[C@H](CC[C@@H]4[C@@]5(C)CC[C@H](O)C(C)(C)[C@H]5CC[C@]43C)[C@@H]12	44.1%		37.4%	162%	121%	inactive	inactive	inactive	inactive	inactive	inactive		92		
O=C1NCCc2[nH]c(-c3ccncc3)cc21	23.6%	17.3%	5.62%	3.21%	12.4%	inactive	3320 nM (active)	2.64 µM (active)	3.32 µM (active)	5260 nM (active)	7430 nM (active)		39		
CCCc1nc(C(C)(C)O)c(C(=O)O)n1Cc1ccc(-c2ccccc2-c2nn[nH]n2)cc1	87.7%	84.2%	61.6%	110%	103%	inactive		inactive	inactive	inactive	inactive		93.7	inactive	
CCOc1cc2c(c(F)c1OCC)C(=N)N(CC(=O)c1cc(N3CCOCC3)c(OC)c(C(C)(C)C)c1)C2	5.53%	11.7%	6.22%	4.1%	2.82%	inactive		10.5 µM (active)	13.2 µM (active)	8330 nM (active)	20900 nM (active)		7.24	inactive	
CC(C=CC=C(C)C=CC1=C(C)CCCC1(C)C)=CC=CC=C(C)C=CC=C(C)C=CC1=C(C)CCCC1(C)C	11.9%	28.1%	7.95%	8%	10%	inactive	8330 nM (active)	18.7 µM (active)	14.8 µM (active)	16600 nM (active)	inactive		92.7		
CCc1c(O)cc(O)c(C(=O)c2ccc(OCCN3CCOCC3)c(OC)c2)c1CC(=O)N(CCOC)CCOC	4.87%	11.6%	7.26%	4.9%	16.5%	inactive	662 nM (active)	2.35 µM (active)	1.05 µM (active)	526 nM (active)	inactive				
CCOC(=O)C=C[C@H](C[C@@H]1CCNC1=O)NC(=O)[C@@H](CC(=O)[C@@H](NC(=O)c1cc(C)on1)C(C)C)Cc1ccc(F)cc1	22%	41.1%	37.6%	74.1%	107%	inactive	inactive	inactive	inactive	inactive	inactive				
C[C@](Cc1c[nH]c2ccccc12)(NC(=O)OC1C2CC3CC(C2)CC1C3)C(=O)NC[C@H](NC(=O)CCC(=O)O)c1ccccc1 (some centres not stated)	10%	30.8%	10.5%	308%	4.7%	inactive		inactive	inactive	inactive	inactive		36.8	inactive	
CCc1cnn2c(NCc3ccc[n+]([O-])c3)cc(N3CCCC[C@@H]3CCO)nc12	14.9%	12.6%	8.08%	4.38%	3.16%	inactive	41.8 nM (active)	0.0264 µM (active)	0.0235 µM (active)	23.5 nM (active)	235 nM (active)		14		
CN[C@H](CC(C)C)C(=O)N[C@H]1C(=O)N[C@@H](CC(N)=O)C(=O)N[C@@H]2C(=O)N[C@H]3C(=O)N[C@H](C(=O)N[C@H](C(=O)O)c4cc(O)cc(O)c4-c4cc3ccc4O)[C@H](O)c3ccc(c(Cl)c3)Oc3cc2cc(c3O[C@@H]2O[C@H](CO)[C@@H](O)[C@H](O)[C@@H]2O[C@H]2C[C@](C)(N)[C@H](O)[C@H](C)O2)Oc2ccc(cc2Cl)[C@H]1O	387%			160%	93.1%	inactive	inactive	inactive	inactive	inactive	inactive				-6.25% (inactive)
O=C(C=CC=Cc1ccc2c(c1)OCO2)N1CCCCC1	87.5%	123%	95%	122%	101%	14.8 µM (active)			inactive	inactive	inactive		15.8	10.5 µM (active)	
COc1ccc(CCC(=O)c2c(O)cc(O[C@@H]3O[C@H](CO)[C@@H](O)[C@H](O)[C@@H]3O[C@@H]3O[C@@H](C)[C@H](O)[C@@H](O)[C@@H]3O)cc2O)cc1O	6.07%	41.2%	6.55%	77%	106%	inactive		9.35 µM (active)	10.5 µM (active)	9350 nM (active)	inactive		17.8	inactive	
COC(=O)[C@@H]1[C@H]2C[C@@H]3c4[nH]c5ccccc5c4CCN3C[C@@H]2CC[C@@H]1O	79.9%	69.1%	66.3%	24.1%	21.8%	inactive		inactive	inactive	inactive	inactive		93.2	inactive	
